Laboratory results: PubChem BioAssay AID1851 (National Center for Advancing Translational Sciences (NCATS), 2009)
The campaign covered roughly 16,000 compounds. About 5,800 (36%) were called active. About 23% were inconclusive and are not listed. Calls come from the whole dose curve; as a rule, active = well fitted curve in the direction sought with a large enough effect; inconclusive = small, poorly fitted or top-dose-only effect, or effect the other way; inactive = no such curve, though single readings can be large or run the other way. The list shows a part of the results.

biological target: Cytochrome P450 2C19 (Homo sapiens) (UniProt P33261); test: Cytochrome panel assay with activity outcomes; details: recombinant CYP, pro-luciferin dealkylation, luminescence, p450-cyp2c19; series mostly up to 57.1 µM
Sequence (P33261 whole entry, looked up): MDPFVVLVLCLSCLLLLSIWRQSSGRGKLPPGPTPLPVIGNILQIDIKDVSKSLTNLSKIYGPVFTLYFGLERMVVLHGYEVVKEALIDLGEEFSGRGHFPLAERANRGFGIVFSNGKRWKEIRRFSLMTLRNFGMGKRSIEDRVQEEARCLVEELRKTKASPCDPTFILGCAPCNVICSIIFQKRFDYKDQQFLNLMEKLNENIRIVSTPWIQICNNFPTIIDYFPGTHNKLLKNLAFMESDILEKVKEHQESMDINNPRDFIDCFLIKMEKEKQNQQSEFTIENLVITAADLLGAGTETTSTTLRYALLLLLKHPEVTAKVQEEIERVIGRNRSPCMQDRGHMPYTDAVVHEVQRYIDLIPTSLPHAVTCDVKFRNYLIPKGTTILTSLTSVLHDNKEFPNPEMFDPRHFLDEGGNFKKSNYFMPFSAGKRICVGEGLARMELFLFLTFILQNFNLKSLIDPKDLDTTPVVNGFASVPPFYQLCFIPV

For `C[C@@H](Cc1ccccc1)Nc1ncnc2c1ncn2[C@@H]1O[C@@H](CO)[C@H](O)[C@@H]1O`, which AC50 is on record?
Its AC50 is “inactive”.

How did the AC50 turn out when `c1ccc(CSc2nnc(-c3sccc3-n3cccc3)o2)cc1` was run?
The AC50 was 2 µM (active).

How did the AC50 turn out when `O=C(CSCc1ccccc1Cl)NNC(=S)Nc1ccccc1` was run?
Its AC50 is 2.24 µM (active).

For `O=C(Nc1ccccc1C(=O)NCCc1ccccc1)c1ccco1`, which AC50 is on record?
The AC50 was 8.91 µM (active).

Which AC50 does the source give for `COc1ccc(-c2nc3cnc(N4CCNCC4)nc3n(C3CC3)c2=O)cc1` here?
The AC50 was “inactive”.

How did the AC50 turn out when `COc1ccc(CCN(C)CCc2ccc(OC)c(OC)c2)cc1OC` was run?
Its AC50 is “inactive”.

How did the AC50 turn out when `COc1cccc([C@@H]2Oc3ccc(Br)cc3C(=O)[C@H]2O)c1` was run?
Its AC50 is 3.16 µM (active).

With `CCCN1C(=O)C2(/C(=C(\O)c3ccc4c(c3)OCCO4)C(=O)C(=O)N2CCCOC)c2ccccc21` (stereo unspecified) as the molecule, how does the AC50 read?
The AC50 was “inactive”.

Which AC50 does the source give for `CC[C@]1(C)CC(=O)NC1=O` here?
The AC50 was “inactive”.

For `CCOC(=O)c1cnc(-n2nc(C)cc2C)nc1NCCO`, which AC50 is on record?
The AC50 was “inactive”.

With `CCCC[C@@H]1C[C@H]1C(NC(=O)c1cccs1)c1ccc(Cl)cc1` (stereo partly specified) as the molecule, how does the AC50 read?
Its AC50 is 0.0794 µM (active).

`Cc1ccc(S(=O)(=O)NC(=O)CSc2nc3ccccc3s2)cc1` was tested. Which AC50 did it give?
Its AC50 is “inactive”.

Which AC50 does the source give for `CCOc1ccc(-n2c(SCC(=O)Nc3ccc4c(c3)OCCO4)nc3c(c2=O)SCC3)cc1` here?
Its AC50 is 2.82 µM (active).

How did the AC50 turn out when `C[C@@]1(C(NC(=O)Cc2ccccc2)c2ccc(-c3ccccc3)cc2)C[C@H]1C1CCCCC1` (stereo partly specified) was run?
The AC50 was “inactive”.

Which AC50 does the source give for `O=C(NNC(=S)Nc1ccccc1)C1CC1` here?
Its AC50 is “inactive”.

With `CCOC(=O)c1cc2c(C)n(-c3ccc(C)cc3)c(C)c2ccc1=O` as the molecule, how does the AC50 read?
The AC50 was 14.1 µM (active).

Which AC50 does the source give for `CCN(CCCNC(=O)CC(C(=O)N1CCc2ccccc21)n1ccnc1)c1ccccc1` (stereo unspecified) here?
The AC50 was 0.562 µM (active).

With `OC1(c2ccc(OC(F)F)cc2)CSC(=Nc2cccnc2)N1C1CC1` (stereo unspecified) as the molecule, how does the AC50 read?
The AC50 was 0.0794 µM (active).

How did the AC50 turn out when `N#Cc1ccccc1-c1cncnc1NCc1cccnc1` was run?
The AC50 was “inactive”.

How did the AC50 turn out when `c1ccc2c(-n3ccnc3)nc(-c3ccoc3)nc2c1` was run?
The AC50 was 20 µM (active).

Which AC50 does the source give for `CCC(C)NC(=O)C1CCCN(C(=O)NC2CCCCC2)C1` (stereo unspecified) here?
The AC50 was 14.1 µM (active).

`O=C1CN=C(Nc2ccccc2)N1Cc1cccs1` was tested. Which AC50 did it give?
The AC50 was 14.1 µM (active).

Which AC50 does the source give for `Cc1nc(SCC(=O)c2ccc(Cl)s2)c2oc3ccccc3c2n1` here?
The AC50 was 0.178 µM (active).

With `Cc1cnc(CNc2cc(-c3ccccc3Cl)ncn2)cn1` as the molecule, how does the AC50 read?
The AC50 was “inactive”.

`O=C(NC1CCCCC1)C(Cc1ccccc1)N1C(=O)C2C3CCC(C3)C2C1=O` (stereo unspecified) was tested. Which AC50 did it give?
The AC50 was 11.2 µM (active).

Which AC50 does the source give for `Cc1ccc(C(=O)N/N=C/c2cc(C)n(-c3ccc(Br)cc3)c2C)cc1[N+](=O)[O-]` here?
The AC50 was “inactive”.

Which AC50 does the source give for `C[C@@H](Cc1cccc(C(F)(F)F)c1)NCCOC(=O)c1ccccc1` here?
Its AC50 is “inactive”.

`CN(C)c1ncc2nc(-c3cccs3)c(=O)n(Cc3cccs3)c2n1` was tested. Which AC50 did it give?
Its AC50 is “inactive”.

How did the AC50 turn out when `O=C(Nc1ncc(Cc2ccccc2)s1)C1COc2ccccc2O1` (stereo unspecified) was run?
The AC50 was “inactive”.

Which AC50 does the source give for `O=C(Nc1ccc(Cl)cc1)OCCn1nnnc1C(c1ccccc1Cl)N1CCOCC1` (stereo unspecified) here?
The AC50 was 3.98 µM (active).

`O=C1Nc2ccccc2C(O)(C(=O)NCc2ccc3c(c2)OCO3)N1c1ccc(Cl)c(Cl)c1` (stereo unspecified) was tested. Which AC50 did it give?
The AC50 was “inactive”.

`COC(=O)c1c(C)[nH]c(C)c1C(=O)c1ccccc1Cc1ccccc1` was tested. Which AC50 did it give?
Its AC50 is “inactive”.

How did the AC50 turn out when `COc1ccc(CNc2nc(-c3ccc4c(c3)OCO4)nc3ccccc23)c(OC)c1` was run?
The AC50 was 7.94 µM (active).

How did the AC50 turn out when `COc1ccc(OC)c(C(=O)CSc2nnc(Cc3cccs3)n2CCc2ccccc2)c1` was run?
Its AC50 is 1.78 µM (active).

For `O=C(O)c1ccccc1-c1ccc(/C=c2\sc3nc4cc(Br)cnc4n3c2=O)o1`, which AC50 is on record?
Its AC50 is 35.5 µM (active).

How did the AC50 turn out when `O=C(Cc1cccs1)N/N=C/C(Br)=C/c1ccccc1` was run?
Its AC50 is 7.08 µM (active).
